The list is not random: actives were taken first. Their share in the collection is about 1.1%.
p53 reactivator: mutant p53 re-activation in reporter cells; H1299 p53-A138V BP100-luciferase reporter, luminescence, 24 h; Potency, µM (doses to about 92.2 µM), for the others: at the top dose activity change, positive = activation, hits mostly activators; hit rate 0.063% among 320,000; further: potency means the concentration at half of the fitted maximal effect; % of control where 0% means no effect; nearly all actives have a fitted effect of over 45% in size
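p53-null H1299 cells stably carrying temperature-sensitive p53-A138V and a BP100-luciferase reporter were pinned with compounds (4-point, 1:5 series) and held 24 hrs at 37 deg C. Luminescence was read 10 min after detection reagent.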
gsp ag: gsp mutant agonism. gsp mutant cells, cAMP HTRF, 30 min. Potency, µM (titrated, usually from 76.9 µM), without a hit: at the top dose activation (cAMP increase), hits mostly activators. hit rate 0.13% among 340,000. AID 624287; active means well fitted activation curve with a large enough effect; inconclusive means small, poorly fitted or top-dose-only effect, or another doubt; inactive means no such curve, though single readings can be large or run the other way; cell line not stated here;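 further: phosphodiesterase inhibitor Ro 20-1724 added with compounds to block cAMP breakdown; potency means the concentration at half of the fitted maximal effect; nearly all actives have a fitted effect of over 60% in size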
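Cells stably selected in G418 were plated at 2000/well, grown 16-24 hr, then given compounds in DMSO with the PDE inhibitor […] (300 uM solution added) for 30 min at 37C; cAMP was read by HTRF.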
Tb PFK block: inhibitors of T. brucei phosphofructokinase. T. brucei PFK, ADP-Glo luminescence. hit rate 0.17% among 330,000. Potency, µM (highest dose often 57.5 µM), for the others: at the highest dose activity, negative = inhibition, actives largely listed as inhibitors. O15648;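 further: potency means the concentration at half of the fitted maximal effect; 0% = uninhibited 1x PFK enzyme wells and -100% = no-enzyme wells; nearly all actives have a fitted effect of over 60% in size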
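ADP-Glo luminescence quantified ADP after 45 min at room temperature, with 1.25 nM T. brucei PFK, 0.1 mM ATP and 0.5 mM fructose-6-phosphate in pH 8.0 TEA buffer. qHTS titrations up to 57 µM; curves classified by quality.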
RXFP1 antag: RXFP1 (human) relaxin receptor antagonism. Q9HBX9. HEK293-RXFP1, relaxin-stimulated cAMP HTRF, 30 min; stronger effect = lower value. activity change, negative = inhibition, % at 57.5 µM. hit rate 0.59% among 350,000;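 active means activity change of -60% or lower, but not beyond a set lower limit; inconclusive means change between -60% and -40%, or beyond the set limit; inactive means change above -40%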; further: on the % scale 0 is the no-effect control and ±100 the full control effect
Target sequence (Q9HBX9 whole entry, looked up): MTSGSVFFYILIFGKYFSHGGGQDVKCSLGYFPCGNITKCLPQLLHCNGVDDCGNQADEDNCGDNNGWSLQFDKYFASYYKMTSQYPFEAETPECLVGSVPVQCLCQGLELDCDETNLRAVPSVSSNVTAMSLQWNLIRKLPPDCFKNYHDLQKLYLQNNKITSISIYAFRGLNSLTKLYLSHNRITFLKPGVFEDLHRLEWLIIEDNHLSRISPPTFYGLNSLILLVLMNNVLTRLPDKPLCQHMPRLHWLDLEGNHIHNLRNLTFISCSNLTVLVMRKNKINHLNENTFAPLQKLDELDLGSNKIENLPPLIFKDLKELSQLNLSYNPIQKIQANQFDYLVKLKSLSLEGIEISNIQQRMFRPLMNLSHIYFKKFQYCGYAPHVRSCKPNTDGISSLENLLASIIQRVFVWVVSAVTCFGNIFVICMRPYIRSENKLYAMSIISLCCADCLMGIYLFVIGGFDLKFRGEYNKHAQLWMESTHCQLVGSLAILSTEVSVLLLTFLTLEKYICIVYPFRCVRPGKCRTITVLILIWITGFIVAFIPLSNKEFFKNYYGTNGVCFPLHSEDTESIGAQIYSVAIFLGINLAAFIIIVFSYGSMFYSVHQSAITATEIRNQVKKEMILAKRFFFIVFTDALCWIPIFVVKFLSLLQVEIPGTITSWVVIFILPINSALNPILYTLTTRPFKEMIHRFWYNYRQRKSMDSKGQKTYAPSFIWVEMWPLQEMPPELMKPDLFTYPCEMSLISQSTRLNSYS
RXFP1 agonist: activates the human relaxin receptor RXFP1; HEK293T-RXFP1 cAMP TR-FRET, 30 min; response scale: percent of porcine relaxin response, buffer zero; Potency, µM (highest dose often 57.5 µM), for inactives: at the highest dose activation, usual class: activators; hit rate 0.3% among 370,000; AID 2676; further: potency means the concentration at half of the fitted maximal effect; on the % scale 0 is the no-effect control and ±100 the full control effect; nearly all actives have a fitted effect of over 60% in size
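Agonist response is measured as cAMP accumulation in an RXFP1-transfected HEK293T line under PDE4 inhibition. Values are scaled between buffer-only and 29 nM porcine relaxin, and EC50s come from standard Hill equation fits.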
gsp antagonist: antagonizes gsp, the McCune-Albright syndrome mutation; gsp-mutant cells, cAMP HTRF, 30 min; hit rate 0.4% among 340,000; Potency, µM (series often up to 76.9 µM), inactives show at the top dose activity change, negative = inhibition, hits mostly inhibitors; AID 624288; calls by dose curve; cell line not stated here;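 further: intracellular cAMP measured with PDE inhibitor Ro 20-1724 present during compound exposure; potency means the concentration at half of the fitted maximal effect; on the % scale 0 is the no-effect control and ±100 the full control effect; nearly all actives have a fitted effect of over 65% in size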
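Cells, 2000/well, grown 16–24 h in DMEM 10% FBS with 0.5 mg/ml G418, then compounds plus […] (300 uM addition stock), 30 min at 37C. cAMP read by HTRF (cAMP-d2 and anti-cAMP antibody-K in lysis buffer) after 30 min RT.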
* hit, by the source's call; ? = inconclusive; . = not tested or not shown; ! = repeats disagree; [ ] = remark or other dose. Unless noted, the call rests on the fitted dose curve; in most records, active means well fitted curve in the direction sought with a large enough effect; inconclusive means small, poorly fitted or top-dose-only effect, or another doubt; inactive means no such curve, though single readings can be large; an effect the other way counts as inactive or inconclusive.

SMILES	p53 reactivator	gsp ag	Tb PFK block	RXFP1 antag	RXFP1 agonist	gsp antagonist
COc1ccc(CSCC(=O)Nc2ccc(S(=O)(=O)N3CCCCCC3)cc2)cc1	20%	-3%	4%	21	1%	-4%
O=C(Cn1cc(C(F)(F)F)ccc1=O)Nc1ccc(N2CCOCC2)cc1	-1%	-2%[15.4 µM]	1%	-13	0%	15%
COc1cccc2[nH]c(C(=O)NCc3ccc4c(c3)CCN4C(=O)c3ccc(F)cc3)cc12	.	.	.	-68*	3%	.
Cc1nn(C)c(C)c1N1C(=O)c2cccc3c(Br)ccc(c23)C1=O	-7%	13µM*	-7%	5	21%	2%
Cc1ncc([N+](=O)[O-])n1CC(=O)NC1CCCCCC1	-3%	-2%[15.4 µM]	-3%	-3	1%	.
CN1CCN(c2ncccc2S(=O)(=O)N2CCCCC2)CC1	-8%	-47%	0%	.	0%	14%
COc1ccc(/C=N/NC(=O)C(=O)N2CCCC2)cc1	14%	13%[15.4 µM]	-5%	-11	1%	-11%
Cc1ccc(-c2cc(C(=O)NCc3cnn(C)c3)c3cc(Br)ccc3n2)cc1	18%	8%[15.4 µM]	3%	-2	22µM*!	?
CC(C)c1ccc(NC(=O)c2cnn(-c3ccccc3)c2NC(=O)c2ccco2)cc1	-3%	?	7%	-18	0%	40µM*
CCOc1ccc(C(C)=O)cc1CSC(=N)N	5%	6%	8%	2	1%	6%
O=[N+]([O-])c1ccccc1/C=N\Nc1nccs1	.	7%[15.4 µM]	2%	-7	-1%	-13%
COc1ccc(N2CC(NS(=O)(=O)c3cccs3)CC2=O)cc1OC (stereo unspecified)	1%	19%[15.4 µM]	1%	-82*	-1%	5%
O=C(c1ccccc1)C(CCC(CN1CCOCC1)C(=O)c1ccccc1)CN1CCOCC1 (stereo unspecified)	-33%	13%	0%	-68*	1%	12%[15.4 µM]
NC(=O)c1ccc(N2CCN(c3ccc(O)cc3)CC2)c([N+](=O)[O-])c1	-2%	-1%[15.4 µM]	-21%	?	-1%	-7%
CCOc1cc(CNCCO)cc(Br)c1OCc1ccc(Cl)cc1Cl	-10%	18%	1%	-92*	2%	6%
Clc1cccc(Cl)c1/C=C/c1nc2ccccc2[nH]1	?	-1%	0%	6	5%	28µM*
Cc1cccc(N2CCN(S(=O)(=O)c3cc(Br)cc4c3N(C(=O)C3CC3)CC4)CC2C)c1 (stereo unspecified)	.	.	.	.	-3%	.
C=CCc1cc(Cl)ccc1OCCNCCOC	0%	10%[15.4 µM]	0%	-81*	3%	14%
CCn1c(-c2ccccc2)c(C(=O)O)c2ccccc21	2%	-22%	1%	-3	-1%	-2%
Cc1ccccc1N1CC(C(=O)Nc2nnc(SCCN3CCOCC3)s2)CC1=O (stereo unspecified)	-7%	?	1%	4	0%	32µM*
CC(C)(C)c1csc(NNC(=O)c2ccc(Br)cc2)n1	?	8%[15.4 µM]	-2%	-61*	1%	-14%
CC1=NNC(=O)/C1=C\c1cn(-c2ccccc2)nc1-c1ccc(F)cc1	-9%	-9%[15.4 µM]	5%	-61*	0%	-2%
Cc1cc(C)c2c(=O)n(CC(=O)NCCCN3CCN(c4ccccc4F)CC3)sc2n1	-14%	-62%	12µM*	-14	0%	-23%
COc1ccc(NS(=O)(=O)c2ccc3c(c2)Cc2ccccc2-3)cn1	0%	-8%	0%	1	1%	28µM*
O=C(COc1ccc(Cl)cc1Cl)Nc1ccccn1	-7%	?	17µM*	16	1%	-8%
SMILES	p53 reactivator	gsp ag	Tb PFK block	RXFP1 antag	RXFP1 agonist	gsp antagonist
O=C(O)c1ccccc1NS(=O)(=O)c1ccc(NN=Cc2cccc(Cl)c2)c([N+](=O)[O-])c1	-2%	-36%	0%	-68*	.	-6%
Cc1ccc(S(=O)(=O)N(C)c2ccc(C(=O)Nc3cccc(C)n3)cc2)cc1	-10%	9%[15.4 µM]	-2%	-35	0%	35µM*
CCOCc1nc(C)c(Cl)c(NS(=O)(=O)c2ccc(N)cc2)n1	7%	-22%	0%	-3	0%	-1%
Cc1ccc2c(c1)-c1cc(C)nn1C(c1cc(Br)ccc1O)N2 (stereo unspecified)	.	.	.	-114*	-3%	.
CC(Oc1ccc2c3c(c(=O)oc2c1)CCCC3)C(=O)NCC1CCC(C(=O)O)CC1 (stereo unspecified)	14%	-17%	2%	-13	3%	-5%
Cc1cc(=O)oc2c(C)c(OCC(=O)N3CCN(c4ccccc4)CC3)ccc12	-17%	-32%	-2%	21	2%	-2%
CCOc1ccc(-n2c(CC)nc3c(cnn3-c3ccc(Cl)cc3)c2=O)cc1	.	.	.	.	-1%	.
c1ccc2c(c1)[nH]c1c(N3CCCC3)ncnc12	-8%	?	0%	-11	0%	?
O=[N+]([O-])c1cccc(NC2=NCCC2)c1	6%	0%[15.4 µM]	-3%	-64*	1%	19%
Nc1c(C(=O)Nc2cccc(F)c2)nnn1-c1cccc(C(F)(F)F)c1	5%	-4%[15.4 µM]	0%	-13	3%	-16%
Cc1cc(C(=O)OCC(=O)Nc2c(F)cccc2F)c(C)n1-c1ccccc1	7%	4%[15.4 µM]	-2%	-16	-1%	-16%
COc1ccc(-c2csc(Nc3ncccc3C)n2)cc1	45µM*	-22%	2%	-12	-1%	?
COc1ccc(CCNc2nc(C)nc3c2oc2ccccc23)cc1OC	-4%	12%	-4%	?	1%	40µM*
CCCCC(=O)Nc1ccc2nc(SCC(=O)N3CCc4ccccc43)sc2c1	.	.	.	.	0%	.
CCN(C(=O)CSc1nc(C)nc2sc(C)c(C)c12)C1CCS(=O)(=O)C1 (stereo unspecified)	-3%	?	0%	0	1%	-13%
Cc1ccc(-c2nc3cc(N)ccc3o2)cc1	1%	?	2%	8	13%	5%
O=C(Nc1cc(Cl)ccc1Oc1ccccc1)C1=COCCO1	2%	-21%	-3%	-75*	0%	-12%
CN(CC(=O)Nc1c(Cl)cccc1Cl)C(=O)CNC(=O)c1ccco1	4%	1%	5%	1	0%	7%
NC(=O)c1ccsc1NC(=O)COC(=O)/C=C/c1ccccc1[N+](=O)[O-]	0%	-5%[15.4 µM]	?	-34	.	1%

Screens (PubChem)
